Screening data as filed in PubChem BioAssay.
HSF-1 act – HSF-1 activators, primary screen, NIH3T3-HGL cells, MG132 stress, luminescence, single point | NIH3T3-HGL HSF-1 luciferase reporter, 8 h; 100% = twice DMSO control signal | activation, % at 9 µM | 300,000 tested, 1.7% active;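 active = mean replicate activation of at least 50% with a set share of replicates each reaching 50%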
HSF1 inhib – HSF1 inhibitors in luciferase reporter cells, primary screen, cell-based, NIH3T3, luminescence; NIH3T3-HGL HSE-luciferase, MG132-induced, luminescence 8 h; active compounds read low; activity change, negative = inhibition, % at 7.5 µM (by protocol); 300,000 tested, 0.77% active; AID 2098, 2009;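 active = more than half of replicate wells show activity change below -50%, luminescence cut by over half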;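 note: luciferase reports HSF-1 transcriptional activity via heat shock element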
TROY signal inh – inhibitors of TROY-driven NF-kB signaling, primary screen, Q293 LMP1-TROYcd cells, NF-kB luciferase, uHTS; Q293 LMP1-TROYcd NF-kB luciferase reporter, 4 h; inhibition, % at 10 µM; 360,000 tested, 0.98% active;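 active = compounds whose plate-normalised and pattern-corrected inhibition of the luciferase reporter signal at the single screening dose is 50% or more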
EBV LMP1 NFkB – EBV LMP1-driven NF-kappaB luciferase reporter inhibitors, primary screen, cell-based, luminescence, single point | 350,000 tested, 0.69% active | LMP1-induced NF-kappaB luciferase reporter cells | AID 504558, 2011 | inhibition, % at 12.5 µM; in the data active = inhibition above about 41%
LGR2 inh – inhibitors of bursicon-induced LGR2 CRE-luciferase signal, primary screen, cell-based, HEK293, CRE-luciferase reporter, bursicon stimulation; Drosophila bursicon receptor LGR2 (rickets); bursicon-stimulated, 4 h; inhibition, % at 9.99 µM; 380,000 tested, 0.35% active; AID 720647, 2013;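 active = drop in luminescence signal, shown as inhibition above about 50% in the replicate tests, limit read from the data, passing the limit was not always enough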;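 note: agonist challenge used bursicon conditioned medium at about half maximal strength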
TWEAK Fn14 block – inhibitors of TWEAK-Fn14 signaling, primary screen, luciferase reporter cells, uHTS; TWEAK-stimulated Fn14 reporter cells, luciferase luminescence, 8 h; inhibition, % at 10 µM; 360,000 tested, 2% active; AID 1159606, 2016; in the data active = inhibition above about 50%
Large screens that a line does not name were inactive. The list is not random: actives were taken first. Their share in the collection is about 3.6%.

COc1ccc(S(=O)(=O)N(C)C[C@H]2OCCCC[C@@H](C)Oc3ccc(N(C)C)cc3C(=O)N([C@H](C)CO)C[C@H]2C)cc1	none (no result: HSF-1 act, HSF1 inhib, TROY signal inh, EBV LMP1 NFkB, TWEAK Fn14 block)
O=C(CSc1nccn1-c1ccc(Cl)cc1)Nc1ccc2c(c1)OCO2	none (no result: HSF-1 act, HSF1 inhib, LGR2 inh)
COc1ccc(Cl)cc1NC(=O)c1cnc2sccn2c1=O	none
COc1cc(SC)ccc1C(=O)Nc1ccccn1	TWEAK Fn14 block 56
COc1ccc(/C=N\NC(=O)c2ccc(Cn3cc(Br)c([N+](=O)[O-])n3)o2)c(OC)c1C	TWEAK Fn14 block 63.0 (no result: LGR2 inh)
CCOC(=O)CSc1nnc(CCCCCN2C(=O)c3cccc4cccc(c34)C2=O)o1	none
Cn1c(=N)n(CC(=O)c2ccccc2)c2ccccc21	none (no result: EBV LMP1 NFkB)
Cn1c2c(c(=O)n(C)c1=O)C(C(F)(F)F)(C(F)(F)F)N=C(CCC1CCCCC1)N2	TROY signal inh 53.0, LGR2 inh 74.5, TWEAK Fn14 block 59.5
O=C(C[C@@H]1CC[C@H](NC(=O)c2ccncc2)[C@@H](CO)O1)NCC1CC1	none (no result: HSF-1 act, HSF1 inhib, TROY signal inh, EBV LMP1 NFkB, TWEAK Fn14 block)
COc1ccc(N2C(=S)N(C(=O)c3ccccc3)C(=Nc3ccccc3)C2=Nc2ccccc2)cc1	TWEAK Fn14 block 75 (no result: LGR2 inh)
COc1ccc(C(=O)N2C[C@@H]3[C@H](c4ccccc42)[C@@H](CO)N3C(=O)c2cccc(F)c2)cc1	none (no result: HSF-1 act, HSF1 inhib, TROY signal inh, EBV LMP1 NFkB, TWEAK Fn14 block)
c1ccc(Nc2nnc(-c3ccc4c(c3)OCO4)o2)cc1	LGR2 inh 92 (no result: HSF-1 act, HSF1 inhib, TROY signal inh, EBV LMP1 NFkB, TWEAK Fn14 block)
C=C1C(=O)[C@]23C[C@H]1CC[C@H]2[C@]1(C)[C@@H](OC(C)=O)CC[C@@](C)(C(=O)O)[C@H]1C[C@@H]3O	TWEAK Fn14 block 79 (no result: HSF-1 act, HSF1 inhib, EBV LMP1 NFkB)
Cc1ccc(S(=O)(=O)N[C@@H](Cc2ccccc2)C(=O)CCl)cc1	TWEAK Fn14 block 66 (no result: HSF-1 act, HSF1 inhib, LGR2 inh)
CCc1cccc(NC(=O)Nc2cccs2)c1	HSF-1 act 133 (no result: LGR2 inh)
Cc1ccc(NC(=O)C2CCN(S(=O)(=O)c3cc([N+](=O)[O-])ccc3Cl)CC2)nc1	none (no result: HSF-1 act, HSF1 inhib)
O=C(CSc1nc2ccccc2[nH]1)N1CCN(c2ccc(F)cc2)CC1	none (no result: LGR2 inh)
CC(NS(=O)(=O)c1ccc(Br)cc1)C(=O)NCCc1ccccc1 (configuration not stated)	TROY signal inh 57
Cn1c(=O)c2c(ncn2CC(=O)N/N=C/C=C/c2ccccc2)n(C)c1=O	none
OCCN(CCO)CC(O)COc1ccc(C23CC4CC(CC(C4)C2)C3)cc1 (configuration not stated)	EBV LMP1 NFkB 42, TWEAK Fn14 block 77
OC(CCCN1CCCCC1)(c1ccccc1)c1ccccc1	EBV LMP1 NFkB 89
CC(=O)Oc1c(I)cc(I)cc1C(=O)Nc1ccc(Cl)cc1	TROY signal inh 52, TWEAK Fn14 block 52
C[C@H](CO)N1C[C@H](C)[C@@H](CN(C)CC2CC2)Oc2ccc(NS(=O)(=O)c3cn(C)cn3)cc2C1=O	none (no result: HSF-1 act, HSF1 inhib, TROY signal inh, EBV LMP1 NFkB, TWEAK Fn14 block)
CCOC(=O)C1=C(C)NC(=O)NC1c1ccc(OCC(N)=O)cc1 (configuration not stated)	TWEAK Fn14 block 79 (no result: TROY signal inh, LGR2 inh)
COc1cc(OC)cc(C(=O)N(CCCN2C(=O)c3cccc4cccc(c34)C2=O)c2cccc(OC)c2)c1	HSF-1 act 59
CCOC(=O)c1c(-c2ccccc2)oc2ccc(O)c(CN(C)C)c12	none (no result: LGR2 inh)
CCOC(=O)C(=NC(C)CC)NNc1cccc(C(F)(F)F)c1 (configuration not stated)	TWEAK Fn14 block 58
CCC(=O)Nc1ccc2c(c1)OC[C@@H](C)N(CCc1ccccc1)C[C@H](C)[C@H](OC)CN(C)C2=O	none (no result: HSF-1 act, HSF1 inhib, TROY signal inh, EBV LMP1 NFkB, TWEAK Fn14 block)
CC(C)(C)c1ccc(NC(=O)COc2ccc(-n3ccnc3)cc2)cc1	TROY signal inh 75, TWEAK Fn14 block 93 (no result: LGR2 inh)
Cc1ccc(NC(=O)c2ccc(CSc3nnc(C)s3)cc2)cc1	HSF-1 act inconclusive (no result: LGR2 inh)
Cc1cc(C)c2oc(C(=O)Nc3ccc(S(=O)(=O)Nc4nccs4)cc3)cc(=O)c2c1	TWEAK Fn14 block 73
CCCCC1C(=O)N(c2ccccc2)N(c2ccc(O)cc2)C1=O (configuration not stated)	TROY signal inh 55, EBV LMP1 NFkB 55, TWEAK Fn14 block 84 (no result: HSF-1 act, HSF1 inhib, LGR2 inh)
CC(C)(C)C1CCc2[nH]c3ccccc3c(=O)c2C1 (configuration not stated)	none
C[C@@H]1CN([C@@H](C)CO)C(=O)c2cc(-c3ccc(C#N)cc3)cnc2O[C@H]1CN(C)C(=O)c1ccccc1	none (no result: HSF-1 act, HSF1 inhib, TROY signal inh, EBV LMP1 NFkB, TWEAK Fn14 block)
N#Cc1c(Nc2ccccc2)sc(C(=O)c2ccc(F)cc2)c1N	EBV LMP1 NFkB 43
O=C(N/N=C/c1cccc(F)c1)c1c(O)c2ccccc2[nH]c1=O	TWEAK Fn14 block 58.0
Cc1cccc(S(=O)(=O)N[C@@H]2CC[C@@H](CCNS(=O)(=O)c3ccccc3F)O[C@H]2CO)c1	none (no result: HSF-1 act, HSF1 inhib, TROY signal inh, EBV LMP1 NFkB, TWEAK Fn14 block)
C[C@@H]1CN([C@H](C)CO)C(=O)c2cc(NS(=O)(=O)c3ccccc3)ccc2O[C@H]1CN(C)S(C)(=O)=O	none (no result: HSF-1 act, HSF1 inhib, TROY signal inh, EBV LMP1 NFkB, TWEAK Fn14 block)
O=C(CC1CC1)N1CC(=O)N2[C@H](CO)[C@H](c3ccc(C#Cc4ccccc4)cc3)[C@H]2C1	none (no result: HSF-1 act, HSF1 inhib, TROY signal inh, EBV LMP1 NFkB, TWEAK Fn14 block)
COc1ccc(CC(=O)Nc2ccc(-c3cn4ccccc4n3)cc2)cc1	HSF-1 act 184 (no result: LGR2 inh)
C=C1CCC[C@]2(C)C[C@H]3OC(=O)C(CNCC(C)C)[C@H]3CC12 (some centres not stated)	HSF-1 act 68.0
Nc1nc(N)c2cc([N+](=O)[O-])ccc2n1	none (no result: HSF-1 act, HSF1 inhib)
O=C(O)CSc1nc(-c2ccc(Cl)cc2)nc2c1oc1ccccc12	none
O=C(Nc1nc2ccccc2n1Cc1ccc(Cl)cc1)c1ccco1	none
O=C(N[C@H]1CC[C@@H](CCn2cc(-c3ccccn3)nn2)O[C@@H]1CO)c1ccc(F)cc1	none (no result: HSF-1 act, HSF1 inhib, TROY signal inh, EBV LMP1 NFkB, TWEAK Fn14 block)
Cc1cc2[nH]c(=O)c3ccccc3n2n1	HSF-1 act 54 (no result: LGR2 inh)
COc1ccccc1-c1cnc2c(c1)C(=O)N([C@H](C)CO)C[C@H](C)[C@H](CN(C)Cc1cncnc1)O2	none (no result: HSF-1 act, HSF1 inhib, TROY signal inh, EBV LMP1 NFkB, TWEAK Fn14 block)
C[C@@H]1CCCCO[C@H](CN(C)C(=O)Nc2ccc(F)cc2)[C@H](C)CN([C@H](C)CO)C(=O)c2cc(NC(=O)C3CCCCC3)ccc2O1	none (no result: HSF-1 act, HSF1 inhib, TROY signal inh, EBV LMP1 NFkB, TWEAK Fn14 block)
Cc1ccc(S(=O)(=O)Nc2ccc3c(c2)C(=O)c2ccccc2-3)cc1	TROY signal inh 53 (no result: HSF-1 act, HSF1 inhib, EBV LMP1 NFkB)
Cc1cccc(C(=O)O/N=C(\N)c2ccccn2)c1	TROY signal inh 85, LGR2 inh 100, TWEAK Fn14 block 102
Cc1cc(Cl)c2ccccc2n1	none
CCC(=O)N1CCN(c2ccc(NC(=O)COc3ccc(C)cc3C)cc2)CC1	HSF-1 act 109.5
CCOc1ccccc1NC(=O)Nc1ccc2c(c1)OCO2	none
NNC(=O)CNC(=O)CNS(=O)(=O)c1ccccc1	HSF1 inhib -78
COc1ccc(C(=O)NC(=S)Nc2ccc(CN3CCCCC3)cc2)cc1Cl	HSF-1 act 59 (no result: LGR2 inh)
CN(C)S(=O)(=O)c1cccc(NC(=O)COC(=O)/C=C/c2ccc([N+](=O)[O-])cc2)c1	HSF-1 act 63.3
